In PubChem BioAssay (NCATS):
Inconclusive results are not listed. Where a call stands in place of a potency, no number is given. The source made the active and inactive calls. Calls come from the whole dose curve; as a rule, active = well fitted curve in the direction sought with a large enough effect; inconclusive = small, poorly fitted or top-dose-only effect, or another doubt; inactive = no such curve, though single readings can be large; an effect the other way counts as inactive or inconclusive.

Key:
[1] = qHTS Assay for Identification of Small Molecule Antagonists for Thrombopoietin (TPO) Signaling Pathway (AID 918); settings: TPO-dependent cell signaling reporter, antagonist mode; note: potency is the fitted concentration of half-maximal effect; nearly all actives have a fitted effect of over 60% in size
In short: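 Inhibitors of TPO signaling are sought by stimulating IL-3-starved murine Ba/F3 cells (human TPO receptor, Glycoprotein IIb-driven luciferase) with TPO at its EC50 of 26 pM alongside compound. After 24 hrs at 37 C, reporter luminescence is measured.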

[2] = biological target: Cytochrome P450 2C9 (Homo sapiens) (UniProt P11712); test: qHTS Assay for Inhibitors and Substrates of Cytochrome P450 2C9 (AID 883); settings: recombinant CYP2C9, luciferin-H luminescence, 60 min; series mostly up to 57.1 µM; note: nearly all actives have a fitted effect of over 60% in size
Cytochrome P450 2C9 (Homo sapiens), sequence (P11712 whole entry, looked up): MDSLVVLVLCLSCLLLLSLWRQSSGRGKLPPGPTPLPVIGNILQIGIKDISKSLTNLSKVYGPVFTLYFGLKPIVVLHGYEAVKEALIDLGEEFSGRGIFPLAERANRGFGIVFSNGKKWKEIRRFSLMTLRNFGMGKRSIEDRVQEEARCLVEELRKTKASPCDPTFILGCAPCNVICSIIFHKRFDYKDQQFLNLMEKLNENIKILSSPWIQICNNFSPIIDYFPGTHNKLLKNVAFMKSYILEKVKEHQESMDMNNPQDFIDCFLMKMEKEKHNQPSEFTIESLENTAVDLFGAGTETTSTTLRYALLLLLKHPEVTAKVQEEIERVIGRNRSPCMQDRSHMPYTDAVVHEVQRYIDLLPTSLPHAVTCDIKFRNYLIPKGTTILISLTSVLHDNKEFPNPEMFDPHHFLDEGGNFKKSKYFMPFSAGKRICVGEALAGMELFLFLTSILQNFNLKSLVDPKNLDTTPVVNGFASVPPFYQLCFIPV
In short: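 10nM CYP2C9 + 100uM Luciferin-H (=KM), 25mM KPO4; cpd 10 min 37C; NADPH regen, 60 min 37C; stop/detect with P450 Glo-Buffer 20 min; luminescence. Norm. to 57uM sulphaphenazole as full inhibition.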

[3] = biological target: Cytochrome P450 2D6 (Homo sapiens) (UniProt P10635); test: qHTS Assay for Inhibitors and Substrates of Cytochrome P450 2D6 (AID 891); settings: recombinant CYP2D6, luciferin-ME EGE luminescence; series mostly up to 57.1 µM;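 note: luciferin methyl ether substrate demethylated by CYP2D6 with NADPH regeneration; nearly all actives have a fitted effect of over 60% in size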
Cytochrome P450 2D6 (Homo sapiens), sequence (P10635 whole entry, looked up): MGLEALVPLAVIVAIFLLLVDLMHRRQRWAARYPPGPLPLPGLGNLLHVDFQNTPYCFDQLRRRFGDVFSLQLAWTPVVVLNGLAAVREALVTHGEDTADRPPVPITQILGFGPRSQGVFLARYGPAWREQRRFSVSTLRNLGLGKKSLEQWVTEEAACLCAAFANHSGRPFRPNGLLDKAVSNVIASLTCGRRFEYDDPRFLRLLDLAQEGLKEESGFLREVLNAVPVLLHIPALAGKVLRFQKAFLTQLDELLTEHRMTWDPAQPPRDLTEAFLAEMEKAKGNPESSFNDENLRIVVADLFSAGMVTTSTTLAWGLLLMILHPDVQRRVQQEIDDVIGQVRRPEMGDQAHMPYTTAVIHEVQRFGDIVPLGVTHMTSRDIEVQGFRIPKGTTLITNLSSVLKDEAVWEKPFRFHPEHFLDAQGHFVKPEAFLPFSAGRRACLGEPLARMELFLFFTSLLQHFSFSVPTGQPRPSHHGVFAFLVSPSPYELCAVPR
In short: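 Luminescent read-out of luciferin formed by 5 nM human CYP2D6 demethylating 30 uM Luciferin-ME EGE (Km level) over 60 min at room temperature after NADPH regeneration addition. Data normalized to full inhibition by 1.43 uM quinidine.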

[4] = biological target: D(1A) dopamine receptor (Homo sapiens) (UniProt P21728); test: HTS Assay for Allosteric Agonists of the Human D1 Dopamine Receptor: Primary Screen for Potentiators (AID 488982); settings: HEK293 T-REx D1 inducible cells, calcium flux, kinetic fluorescence; series mostly up to 8.37 µM; note: potency is the fitted concentration of half-maximal effect
D(1A) dopamine receptor (Homo sapiens), sequence (P21728 whole entry, looked up): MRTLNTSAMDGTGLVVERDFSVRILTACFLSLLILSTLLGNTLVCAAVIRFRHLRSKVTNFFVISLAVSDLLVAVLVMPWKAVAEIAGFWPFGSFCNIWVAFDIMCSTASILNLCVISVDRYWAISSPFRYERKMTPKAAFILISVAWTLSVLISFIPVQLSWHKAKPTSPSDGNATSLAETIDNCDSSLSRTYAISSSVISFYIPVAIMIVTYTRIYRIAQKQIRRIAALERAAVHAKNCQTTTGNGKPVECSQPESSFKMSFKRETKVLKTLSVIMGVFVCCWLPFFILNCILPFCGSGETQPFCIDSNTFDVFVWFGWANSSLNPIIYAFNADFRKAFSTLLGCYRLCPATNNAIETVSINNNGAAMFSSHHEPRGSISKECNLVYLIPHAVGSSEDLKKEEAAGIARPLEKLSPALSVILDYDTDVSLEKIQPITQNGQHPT
In short: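 Tetracycline-induced HEK293 Trex D1 cells with forced coupling to calcium, loaded with no-wash calcium dye; kinetic fluorescence read 180 s after compound addition for agonism, then a further 180 s after an EC20 dopamine challenge for potentiation.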

[5] = HTS Assay for Allosteric Antagonists of the Human D2 Dopamine Receptor: Hit Validation in HTRF (AID 624455); settings: Cells stably expressing D1 dopamine receptor, inhibition mode; series mostly up to 46.1 µM;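 note: stable D1 dopamine receptor cell line scored for blocking the D1 response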
In short: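 Inhibition of the D1-mediated response is measured by HTRF in cells that stably express the D1 dopamine receptor. Compounds reaching this step are hits from calcium-flux antagonism testing at EC80 dopamine in inducible Hek293 Trex D2 cells.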

[6] = biological target: Tyrosyl-DNA phosphodiesterase 1 (Homo sapiens) (UniProt Q9NUW8); test: Confirmation Assay for Inhibitors of Tyrosyl-DNA Phosphodiesterase (TDP1) (AID 489007); settings: recombinant human TDP1 enzymatic activity, dose-response; note: potency is the fitted concentration of half-maximal effect; nearly all actives have a fitted effect of over 40% in size
Tyrosyl-DNA phosphodiesterase 1 (Homo sapiens), sequence (Q9NUW8 whole entry, looked up): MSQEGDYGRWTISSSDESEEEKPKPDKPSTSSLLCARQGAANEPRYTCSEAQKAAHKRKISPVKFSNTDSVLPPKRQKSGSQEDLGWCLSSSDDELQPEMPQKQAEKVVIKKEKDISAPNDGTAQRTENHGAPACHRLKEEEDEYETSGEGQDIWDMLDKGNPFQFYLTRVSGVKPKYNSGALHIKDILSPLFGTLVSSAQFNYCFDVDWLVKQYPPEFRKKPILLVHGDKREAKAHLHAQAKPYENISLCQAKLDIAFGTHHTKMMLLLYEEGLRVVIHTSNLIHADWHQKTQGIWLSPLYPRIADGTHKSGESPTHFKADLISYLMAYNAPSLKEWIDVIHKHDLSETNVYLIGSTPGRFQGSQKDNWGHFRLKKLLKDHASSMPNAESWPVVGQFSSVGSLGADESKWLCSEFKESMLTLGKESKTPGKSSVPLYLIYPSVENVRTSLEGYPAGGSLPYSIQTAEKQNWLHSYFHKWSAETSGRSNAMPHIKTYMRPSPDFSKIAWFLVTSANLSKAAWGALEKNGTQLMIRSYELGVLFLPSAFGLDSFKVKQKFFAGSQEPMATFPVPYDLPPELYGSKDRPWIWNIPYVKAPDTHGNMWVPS
In short: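 Compounds are preincubated 15 min at room temperature with 1 nM recombinant human Tdp1. The reaction starts on adding 15 nM FITC-phosphotyrosine DNA substrate, runs 5 min, and is detected by AlphaScreen beads after 10 min.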

O=c1oc(Cl)c(Cl)c2ccccc12
Potency [1]: 12600 nM (active)

Nc1nc2ccc(Cl)cc2c2nc(-c3ccco3)nn12
Potency [2]: inactive
Potency [3]: inactive
Potency [4]: 1300 nM (active)

Cn1ccnc1
outcome [5]: inactive

NC1C=CC=C(C(=O)O)C1 (stereo unspecified)
Potency [6]: 1120 nM (active)
